Among the data in PubChem BioAssay (Tox21) are Potency and outcome values, retold here.

Experiment [1] in a line: qHTS assay to identify small molecule antagonists of the estrogen receptor alpha (ER-alpha) signaling pathway using the BG1 cell line in the presence of 0.1 nM 17-beta-estradiol - cell viability counter screen (AID 1259241). Further: nearly all actives have a fitted effect of over 40% in size. Further: potency means the concentration at half of the fitted maximal effect. Put shortly: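 VM7Luc4E2 cells (endogenous ER-alpha, 4×ERE-luciferase), hormone-starved 5 days in charcoal-stripped FBS, were treated with compounds plus 0.1 nM 17beta-estradiol for 22 hr at 37C; viability read in same wells as CellTiter-Fluor live-cell protease fluorescence.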
On the technique in general: In qHTS, concentration-response curves come from the screen itself.

Experiment [2] in a line: qHTS assay to identify small molecule phospholipidosis (PLD) inducers (AID 1259344; active means well fitted curve in the direction sought with a large enough effect; an effect the other way counts as inactive or inconclusive). The method, boiled down:
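Quantitative HTS in HepG2: compound plus LipidTOX Red dye for 24 h, paraformaldehyde fixation with Hoechst 33342, widefield high-content imaging; amiodarone as positive and DMSO as negative control.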

The nature of experiment [3]: qHTS assay to identify small molecule HDAC inhibitors (AID 1259364). Further: potency means the concentration at half of the fitted maximal effect.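 Further: wild-type HCT-116 cells with endogenous class I/II HDAC activity; nearly all actives have a fitted effect of over 45% in size.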 The method, boiled down:
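Read-out: luminescence of HDAC-Glo I/II reagent, 30 min RT, reflecting class I/II deacetylase activity in whole HCT-116 cells pre-exposed 2 h to DMSO-dissolved compounds.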

The nature of experiment [4]: qHTS assay to identify small molecule antagonists of the sonic hedgehog signaling (Shh) pathway - cell viability counter screen (AID 1259367). Further: nearly all actives have a fitted effect of over 55% in size. Further: potency means the concentration at half of the fitted maximal effect. Put shortly:
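Seed 3T3 Gli1-Luc cells at 2,000 per well; incubate 4 hr; add compound in DMSO, then conditioned medium; incubate at 37C with 5% CO2; add CellTiter-Fluor after 23 hr; read fluorescence 1 hr later.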

A short description of experiment [5]: qHTS assay to identify small molecule agonists of the sonic hedgehog signaling (Shh) pathway (AID 1259368; calls by dose curve; further: series mostly up to about 92 µM; nearly all actives have a fitted effect of over 15% in size). Put shortly: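 A Gli1 transcriptional response element controlled firefly luciferase in 3T3Gli1-Luc cells. Compounds and a positive control were added 4 hr after plating, and cells were incubated a further 24 hr at 37 C before luminescence detection.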

The nature of experiment [6]: qHTS assay to identify small molecule antagonists of the sonic hedgehog signaling (Shh) pathway (AID 1259369; calls by dose curve; further: nearly all actives have a fitted effect of over 45% in size; further: potency means the concentration at half of the fitted maximal effect). Put shortly: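 For antagonist detection, the reporter line received test compounds together with conditioned medium, incubated 24hr at 37 C, 5% CO2, then luminescence was recorded following 30min room-temperature luciferase reagent incubation.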
The nature of experiment [7]: qHTS assay to identify small molecule antagonists of the estrogen receptor beta (ER-beta) signaling pathway - cell viability counter screen (AID 1259382). Further: nearly all actives have a fitted effect of over 55% in size. Further: potency means the concentration at half of the fitted maximal effect. The method, boiled down:
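In this multiplexed counter screen, cells were seeded at 2,000 per well in medium with 2% charcoal-stripped FBS and incubated 6 hr before compound and 1nM final E2 were added. Sixteen hours later, ATP-based luminescence reported viability.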

The target of experiment [8] is Estrogen receptor (Homo sapiens) (UniProt P03372). As to the kind of experiment: qHTS assay to identify small molecule agonists of the estrogen receptor alpha (ER-alpha) signaling pathway in the presence of an antagonist (AID 1259383; calls by dose curve; further: top concentration of the series differs between compounds; nearly all actives have a fitted effect of over 15% in size). Put shortly:
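Stably transfected VM7Luc4E2 reporter cells, kept 5 days in charcoal-stripped serum, received ICI-182,780 at 10.0nM final before compound addition. Following 22hr incubation at 37C and 5% CO2, luciferase signal was read by luminescence.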

The nature of experiment [9]: qHTS assay to identify small molecule agonists or antagonists of the thyroid stimulating hormone receptor (TSHR) signaling pathway - wild type cell line counter screen (AID 1259384; calls by dose curve). The method, boiled down:
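Wild-type Hek293 cells, 800/well, 18 h at 37C, then compound with Ro20-1724 for 30 min RT. cAMP by HTRF (cAMP-d2/anti-cAMP cryptate), 1 h RT, fluorescence read. 15 concentrations, triplicates.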

The target of experiment [10] is Estrogen receptor (Homo sapiens) (UniProt P03372). As to the kind of experiment: qHTS assay to identify small molecule antagonists of the estrogen receptor alpha (ER-alpha) signaling pathway using the BG1 cell line in the presence of 0.1 nM 17-beta-estradiol (AID 1259244). Further: nearly all actives have a fitted effect of over 50% in size. Put shortly: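 Estradiol at 0.1 nM (final) stimulates the endogenous ER-alpha of VM7Luc4E2 cells carrying an ERE-driven luciferase; compounds are co-incubated 22 h at 37C and luciferase output quantified by luminescence.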
Chain of Estrogen receptor (Homo sapiens) (P03372 whole entry, looked up): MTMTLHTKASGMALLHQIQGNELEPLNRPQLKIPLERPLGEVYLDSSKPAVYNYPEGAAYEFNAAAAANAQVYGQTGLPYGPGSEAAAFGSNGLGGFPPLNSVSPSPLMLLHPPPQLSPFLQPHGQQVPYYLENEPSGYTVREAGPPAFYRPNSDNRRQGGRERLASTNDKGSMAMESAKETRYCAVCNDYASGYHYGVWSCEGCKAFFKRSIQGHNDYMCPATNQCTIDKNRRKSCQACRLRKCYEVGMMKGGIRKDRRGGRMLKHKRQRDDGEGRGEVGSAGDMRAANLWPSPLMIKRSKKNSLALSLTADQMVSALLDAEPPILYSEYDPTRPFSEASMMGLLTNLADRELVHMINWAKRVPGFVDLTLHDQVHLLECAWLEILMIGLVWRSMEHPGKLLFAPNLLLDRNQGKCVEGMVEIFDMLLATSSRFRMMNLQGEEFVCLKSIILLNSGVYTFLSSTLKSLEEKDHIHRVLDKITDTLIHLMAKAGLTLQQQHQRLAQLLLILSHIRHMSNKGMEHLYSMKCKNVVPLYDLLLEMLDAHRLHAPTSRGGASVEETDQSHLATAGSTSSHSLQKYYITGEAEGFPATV

Experiment [11] in a line: qHTS assay to identify small molecule agonists of the sonic hedgehog signaling (Shh) pathway - cell viability counter screen (AID 1259366). Further: nearly all actives have a fitted effect of over 50% in size. Further: potency means the concentration at half of the fitted maximal effect. The method, boiled down: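 NIH/3T3-derived 3T3 Gli1-Luc cells (stable Gli1-responsive firefly luciferase reporter) were seeded, rested 4 hr at 37 C/5% CO2, then exposed to compounds in DMSO for 24 hr; viability was read by CellTiter-Fluor fluorescence in the same wells.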

Experiment [12] concerns the target Estrogen receptor beta (Homo sapiens) (UniProt Q92731). Kind of experiment: qHTS assay to identify small molecule agonists of the estrogen receptor beta (ER-beta) signaling pathway (AID 1259377; active means well fitted activation curve with a large enough effect in the signal ratio in the repeat runs, not every such curve was filed as active; the % refers to the signal ratio). Put shortly: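 ER-beta-UAS-bla HEK293T (GripTite) cells carrying a UAS-driven beta-lactamase reporter, in medium with 2% charcoal-stripped FBS, were exposed to compounds for 16 hr at 37C; LiveBLAzer B/G FRET substrate was then added and fluorescence read after 2 hours at room temperature.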

Experiment [13] has the same target. As to the kind of experiment: qHTS assay to identify small molecule antagonists of the estrogen receptor beta (ER-beta) signaling pathway (AID 1259378; active means well fitted inhibition curve with a large enough effect in the signal ratio in the repeat runs, not every such curve was filed as active; the % refers to the signal ratio; further: potency means the concentration at half of the fitted maximal effect). The method, boiled down:
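ER-beta-UAS-bla HEK293T cells in 2% charcoal-stripped FBS medium treated with compound plus 1nM final 17-beta-estradiol for 16 hr at 37C. Beta-lactamase reporter read by FRET substrate fluorescence after 2 hours at room temperature.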

Experiment [14] is described as follows: qHTS assay to identify small molecule HDAC inhibitors - cell viability counter screen (AID 1259365). Further: nearly all actives have a fitted effect of over 50% in size. Further: potency means the concentration at half of the fitted maximal effect. The method, boiled down: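 Wild-type HCT-116 cells were seeded at 1,500 per well, incubated overnight at 37 C, then exposed to compounds in DMSO for 2hr. Viability was read by CellTiter-Glo luminescence after 30min at room temperature.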
Experiment [15] can be described thus: qHTS assay to identify small molecule agonists of the estrogen receptor beta (ER-beta) signaling pathway - cell viability counter screen (AID 1259380). Further: nearly all actives have a fitted effect of over 30% in size. Further: potency means the concentration at half of the fitted maximal effect. Put shortly:
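CellTiter-Glo read, 30 min RT, same wells as bla assay; cells ER-beta-UAS-bla HEK293T; 16 hr compound, 37C; medium 2% charcoal-stripped FBS.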

Experiment [16] deals with Thyrotropin receptor (Homo sapiens) (UniProt P16473). Kind of experiment: qHTS assay to identify small molecule antagonists of the thyroid stimulating hormone receptor (TSHR) signaling pathway (AID 1259385; calls by dose curve; further: nearly all actives have a fitted effect of over 20% in size; further: potency means the concentration at half of the fitted maximal effect). Put shortly:
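TSHR-HEK293 cells (800/well) plated 18 h, then compounds with Ro20-1724 and TSH at 1.5 ng/mL final, 30 min at room temperature. cAMP quantified by HTRF (cAMP-d2/anti-cAMP-cryptate, 1 h); 15 concentrations in triplicate.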

Experiment [17] can be described thus: qHTS assay to identify small molecule agonists of the androgen receptor (AR) signaling pathway in the presence of an antagonist - cell viability counter screen (AID 1259379). Further: nearly all actives have a fitted effect of over 25% in size. Further: potency means the concentration at half of the fitted maximal effect. Put shortly:
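Seed MDA-kb2 at 3,000 cells/well; incubate 5 hr, 37C, 0% CO2. Add nilutamide to 3.0uM final, then pin compounds at 15 concentrations. Incubate 16 hr. Add CellTiter-Fluor at 15 hr, read fluorescence after 1 hr.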

Experiment [18] concerns the target Androgen receptor (Homo sapiens) (UniProt P10275). As to the kind of experiment: qHTS assay to identify small molecule agonists of the androgen receptor (AR) signaling pathway in the presence of an antagonist (AID 1259381; calls by dose curve; further: nearly all actives have a fitted effect of over 15% in size). Put shortly:
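Test compounds at 15 concentrations were incubated for 16hr with MDA-kb2 reporter cells in presence of 3.0uM nilutamide (final). Signal: ONE-Glo luciferase luminescence.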

Structures are written as SMILES. Results filed as inconclusive are left out. Active and inactive are the calls of the source. Unless noted, the call rests on the fitted dose curve; in most records, active means well fitted curve in the direction sought with a large enough effect in the repeat runs; inconclusive means weak or mixed curves; inactive means no such curve, though single readings can be large; an effect the other way counts as inactive or inconclusive.

Chain of Estrogen receptor beta (Homo sapiens) (Q92731 whole entry, looked up): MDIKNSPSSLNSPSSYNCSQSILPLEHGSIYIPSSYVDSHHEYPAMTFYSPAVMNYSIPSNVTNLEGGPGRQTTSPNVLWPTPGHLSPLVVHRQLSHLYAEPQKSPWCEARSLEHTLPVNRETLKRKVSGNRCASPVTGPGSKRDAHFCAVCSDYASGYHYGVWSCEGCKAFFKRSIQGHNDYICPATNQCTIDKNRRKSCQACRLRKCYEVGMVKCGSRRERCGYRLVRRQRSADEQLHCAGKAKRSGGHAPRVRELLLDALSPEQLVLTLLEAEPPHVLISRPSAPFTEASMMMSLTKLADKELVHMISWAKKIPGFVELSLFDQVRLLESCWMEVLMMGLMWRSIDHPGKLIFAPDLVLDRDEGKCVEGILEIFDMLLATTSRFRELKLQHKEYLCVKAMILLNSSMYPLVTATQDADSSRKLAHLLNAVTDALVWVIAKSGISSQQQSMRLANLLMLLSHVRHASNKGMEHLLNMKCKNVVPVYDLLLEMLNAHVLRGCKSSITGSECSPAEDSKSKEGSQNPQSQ
Chain of Androgen receptor (Homo sapiens) (P10275 whole entry, looked up): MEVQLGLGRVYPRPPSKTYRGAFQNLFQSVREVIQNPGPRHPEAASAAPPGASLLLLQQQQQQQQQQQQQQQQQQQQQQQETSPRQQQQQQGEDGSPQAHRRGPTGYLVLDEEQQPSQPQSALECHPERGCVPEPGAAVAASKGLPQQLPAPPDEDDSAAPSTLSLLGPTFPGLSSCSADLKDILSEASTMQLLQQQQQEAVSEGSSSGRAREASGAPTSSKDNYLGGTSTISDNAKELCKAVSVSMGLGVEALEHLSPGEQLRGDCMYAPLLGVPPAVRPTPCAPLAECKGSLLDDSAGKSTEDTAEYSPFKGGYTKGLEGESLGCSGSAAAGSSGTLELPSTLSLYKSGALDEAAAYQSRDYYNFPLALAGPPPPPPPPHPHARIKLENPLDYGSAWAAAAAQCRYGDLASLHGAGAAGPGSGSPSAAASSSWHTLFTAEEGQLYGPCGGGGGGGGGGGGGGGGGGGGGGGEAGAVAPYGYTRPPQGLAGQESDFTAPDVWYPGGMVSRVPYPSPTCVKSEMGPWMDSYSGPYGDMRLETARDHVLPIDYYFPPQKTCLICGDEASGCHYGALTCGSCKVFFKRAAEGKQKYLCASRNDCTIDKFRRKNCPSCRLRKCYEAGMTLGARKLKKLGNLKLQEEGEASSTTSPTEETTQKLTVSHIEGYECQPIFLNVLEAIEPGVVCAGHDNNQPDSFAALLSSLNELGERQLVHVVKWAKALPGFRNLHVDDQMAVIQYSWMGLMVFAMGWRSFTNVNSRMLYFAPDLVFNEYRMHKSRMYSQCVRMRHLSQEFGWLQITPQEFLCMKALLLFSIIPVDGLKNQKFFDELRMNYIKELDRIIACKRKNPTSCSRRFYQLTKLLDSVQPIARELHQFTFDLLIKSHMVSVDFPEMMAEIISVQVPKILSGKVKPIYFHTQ
Chain of Thyrotropin receptor (Homo sapiens) (P16473 whole entry, looked up): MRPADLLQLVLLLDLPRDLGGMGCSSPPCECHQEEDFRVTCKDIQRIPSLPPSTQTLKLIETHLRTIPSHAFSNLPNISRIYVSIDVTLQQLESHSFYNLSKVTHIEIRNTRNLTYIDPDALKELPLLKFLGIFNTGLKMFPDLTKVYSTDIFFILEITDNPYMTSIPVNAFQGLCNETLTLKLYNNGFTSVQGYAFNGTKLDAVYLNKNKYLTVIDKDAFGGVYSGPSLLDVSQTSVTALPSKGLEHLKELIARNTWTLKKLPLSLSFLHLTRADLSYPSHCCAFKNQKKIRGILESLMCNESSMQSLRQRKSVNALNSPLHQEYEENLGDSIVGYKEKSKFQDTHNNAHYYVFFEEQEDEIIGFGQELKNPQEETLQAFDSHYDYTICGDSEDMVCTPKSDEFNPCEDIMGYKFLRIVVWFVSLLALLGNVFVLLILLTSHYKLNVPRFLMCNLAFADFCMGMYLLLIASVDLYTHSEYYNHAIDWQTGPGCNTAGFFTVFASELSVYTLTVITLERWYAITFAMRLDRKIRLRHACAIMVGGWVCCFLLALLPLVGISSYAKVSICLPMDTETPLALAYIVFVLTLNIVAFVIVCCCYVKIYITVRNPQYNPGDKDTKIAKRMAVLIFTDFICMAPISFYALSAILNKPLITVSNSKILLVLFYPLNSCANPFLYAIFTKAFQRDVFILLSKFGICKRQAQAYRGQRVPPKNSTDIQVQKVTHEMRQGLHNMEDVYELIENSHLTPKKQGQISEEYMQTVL

As to `COc1ccc(-c2ccc3cc(C(=O)O)ccc3c2)cc1C12CC3CC(CC(C3)C1)C2`, the Potency result in experiment [1], in experiment [2], in [3], in experiment [4], in [5] and in experiment [6] was “inactive” each time. Also, the Potency entry in experiment [7] and in [8] was “inactive” each time. Moreover, the compound was classed as inactive in [9].
In the case of `Fc1ccc(C(c2ccc(F)cc2)N2CCN(C/C=C/c3ccccc3)CC2)cc1`, the Potency result in [1], in experiment [10], in [3], in experiment [11], in experiment [4] and in experiment [5] was “inactive” throughout. Moreover, the Potency entry in [12] and in [8] was “inactive” in each case. The Potency in [13] is 16.8 µM (active). Moreover, the call in experiment [9] was inactive.
`CC1=C(C(=O)OC(C)C)C(c2cccc([N+](=O)[O-])c2)C(C(=O)OC2CN(C(c3ccccc3)c3ccccc3)C2)=C(N)N1` (stereo not drawn): the Potency entry in [1], in experiment [2], in [3], in experiment [14], in experiment [5] and in [8] was “inactive” throughout. In addition, the Potency entry in [16] was “inactive”. Further, the Potency in experiment [11] is 23.7 µM (active); in experiment [4], 26.6 µM (active); in experiment [13], 16.8 µM (active); in [15], 29.8 µM (active). Further, the outcome in [9] was inactive.
On to `COc1ccc(CN2CCN(C(c3ccc(F)cc3)c3ccc(F)cc3)CC2)c(OC)c1OC`, for which the Potency entry in experiment [1], in experiment [3], in experiment [14] and in experiment [5] was “inactive” in each case. For the same compound, the Potency in [17] was 26.6 µM (active); in [15], 11.9 µM (active); in experiment [7], 10.6 µM (active). Moreover, the compound was called inactive in experiment [9].
On to `CCCCCCCC/C=C/CCCCCCCC1=NCCN1CCO`, for which the Potency result in experiment [1], in [3], in experiment [14], in experiment [5] and in experiment [18] was “inactive” each time. For the same compound, the Potency in experiment [6] was 54.5 µM (active); in experiment [13], 54.5 µM (active); in experiment [17] it was 61.1 µM (active); in experiment [15], 27.3 µM (active); in [7], 54.5 µM (active).
For the compound `O=C1C=CC(=O)N1c1ccc(Cc2ccc(N3C(=O)C=CC3=O)cc2)cc1`, the Potency entry in [1], in experiment [14], in [5] and in experiment [8] was “inactive” in each case. The Potency in experiment [11] was 7.7 µM (active); in experiment [4] it was 21.7 µM (active); in [17], 48.6 µM (active); in experiment [15] it was 48.6 µM (active); in [16], 48.6 µM (active). Besides, the outcome in experiment [9] was inactive.
Turning to `Clc1ccc2cc3ccccc3cc2c1`, the Potency result in experiment [1], in experiment [11], in [4], in experiment [5], in [6] and in experiment [17] was “inactive” throughout. Further, the Potency entry in [15], in experiment [18], in experiment [7] and in experiment [8] was “inactive” in each case. Moreover, in experiment [3], the Potency was 54.4 µM (active).
On to `On1ccccc1=S`, for which the Potency in experiment [1] was 9.59 µM (active); in [3], 12.1 µM (active); in experiment [11], 1.71 µM (active); in experiment [4], 3.03 µM (active); in experiment [6], 0.762 µM (active); in experiment [13], 0.428 µM (active). In addition, in [15], the Potency was 0.539 µM (active). The Potency result in [14], in experiment [5] and in experiment [16] was “inactive” each time. Moreover, the outcome in [9] was inactive.
For the compound `Nc1ccc2cc(S(=O)(=O)O)cc(O)c2c1N=Nc1ccccc1C(F)(F)F`, the Potency in experiment [1] and in experiment [17] was 30.6 µM (active) throughout. Moreover, the Potency result in [3], in experiment [14], in [5], in experiment [6], in [12] and in experiment [13] was “inactive” in each case. Besides, the Potency result in experiment [15] and in experiment [7] was “inactive” each time.
For the compound `CCc1cc(SCc2sc(-c3ccc(C(F)(F)F)cc3)nc2CN2CCN(c3ccc(OC)cc3)CC2)ccc1OCC(=O)O`, the Potency entry in experiment [1], in experiment [3], in experiment [4], in [5] and in experiment [12] was “inactive” each time. In addition, the Potency in [14] was 24.3 µM (active); in experiment [13], 5.45 µM (active); in [17], 43.3 µM (active); in experiment [15], 4.33 µM (active); in experiment [7] it was 4.33 µM (active). In addition, the call in [9] was inactive.
Consider `CCCCCCCCS(=O)C(C)Cc1ccc2c(c1)OCO2` (stereo not drawn), for which the Potency entry in [1], in experiment [3], in [5], in [12], in experiment [17] and in [18] was “inactive” each time. Also, the Potency entry in [7] and in [8] was “inactive” each time. Besides, the Potency in experiment [6] was 31.2 µM (active). Moreover, the compound was classed as inactive in experiment [9].
Take `CCCCCCCCCCCCCCCS(=O)(=O)Oc1ccccc1`: the Potency entry in experiment [1], in experiment [3], in experiment [14], in experiment [11], in experiment [4] and in [5] was “inactive” in each case. Moreover, the Potency entry in experiment [12], in experiment [13], in [17], in experiment [15], in [7] and in [8] was “inactive” throughout. For the same compound, the compound was classed as inactive in experiment [9].
`CCOc1nc2cccc(C(=O)OC(C)OC(=O)OC3CCCCC3)c2n1Cc1ccc(-c2ccccc2-c2nn[nH]n2)cc1` (stereo not drawn): the Potency result in experiment [1], in [3], in experiment [5], in [12], in [8] and in experiment [16] was “inactive” each time. The Potency was 13.7 µM (active) in experiment [15] and 19.3 µM (active) in experiment [7]. For the same compound, the outcome in [9] was inactive.
`C=CC(=O)OCCn1c(=O)n(CCOC(=O)C=C)c(=O)n(CCOC(=O)C=C)c1=O`: the Potency in experiment [1] is 48.6 µM (active); in experiment [11], 10.9 µM (active); in experiment [4], 21.7 µM (active); in [6] it was 5.45 µM (active); in experiment [17] it was 21.7 µM (active). Also, the Potency entry in experiment [3], in experiment [5] and in experiment [16] was “inactive” in each case. The compound was classed as inactive in [9].
